Data on nine compounds can be found in ChEMBL document CHEMBL3988442, “University of Dundee, Small-Polar-MMV Screening Library” (2021).

The structures appear in SMILES notation. For part of these data: Potency and affinity values are given separately.

Holding throughout (set-up): scale not given: direction of the effect not stated beside the values
In experiment [1] the target is Protein translocase subunit SecA (Escherichia coli (strain K12)) (UniProt P10408). In words: Assay to Identify E. coli SecA ATPase Inhibitors. The format is functional. The settings on record: 30 µM.
Protein translocase subunit SecA (Escherichia coli (strain K12)), sequence (P10408 whole entry): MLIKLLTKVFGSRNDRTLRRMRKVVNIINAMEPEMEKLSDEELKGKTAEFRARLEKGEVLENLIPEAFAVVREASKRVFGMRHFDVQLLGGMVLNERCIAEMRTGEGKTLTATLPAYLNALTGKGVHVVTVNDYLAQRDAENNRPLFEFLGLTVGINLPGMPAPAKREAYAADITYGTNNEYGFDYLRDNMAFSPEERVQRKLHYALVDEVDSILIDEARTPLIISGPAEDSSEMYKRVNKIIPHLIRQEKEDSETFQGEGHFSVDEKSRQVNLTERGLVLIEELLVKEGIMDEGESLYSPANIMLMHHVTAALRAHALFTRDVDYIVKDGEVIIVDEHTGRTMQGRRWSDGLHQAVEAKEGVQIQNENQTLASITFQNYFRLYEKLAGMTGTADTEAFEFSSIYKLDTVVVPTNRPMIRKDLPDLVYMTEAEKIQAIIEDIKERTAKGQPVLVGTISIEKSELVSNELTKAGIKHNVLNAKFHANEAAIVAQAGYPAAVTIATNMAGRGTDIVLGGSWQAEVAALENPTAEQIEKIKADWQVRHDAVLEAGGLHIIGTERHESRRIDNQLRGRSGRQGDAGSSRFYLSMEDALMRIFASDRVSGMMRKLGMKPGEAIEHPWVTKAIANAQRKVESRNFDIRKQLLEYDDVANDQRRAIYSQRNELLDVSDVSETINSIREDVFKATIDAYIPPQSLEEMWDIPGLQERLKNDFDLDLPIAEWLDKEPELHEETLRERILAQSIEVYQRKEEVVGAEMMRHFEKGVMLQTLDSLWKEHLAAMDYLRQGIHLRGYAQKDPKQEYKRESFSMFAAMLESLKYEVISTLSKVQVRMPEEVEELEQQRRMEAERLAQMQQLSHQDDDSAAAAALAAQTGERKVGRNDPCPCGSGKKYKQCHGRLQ
Experiment [2] deals with T1, Ubiquitin-activating enzyme e1, putative (Leishmania donovani (strain BPK282A1)) (UniProt E9BSI1).
T1 sequence (whole entry): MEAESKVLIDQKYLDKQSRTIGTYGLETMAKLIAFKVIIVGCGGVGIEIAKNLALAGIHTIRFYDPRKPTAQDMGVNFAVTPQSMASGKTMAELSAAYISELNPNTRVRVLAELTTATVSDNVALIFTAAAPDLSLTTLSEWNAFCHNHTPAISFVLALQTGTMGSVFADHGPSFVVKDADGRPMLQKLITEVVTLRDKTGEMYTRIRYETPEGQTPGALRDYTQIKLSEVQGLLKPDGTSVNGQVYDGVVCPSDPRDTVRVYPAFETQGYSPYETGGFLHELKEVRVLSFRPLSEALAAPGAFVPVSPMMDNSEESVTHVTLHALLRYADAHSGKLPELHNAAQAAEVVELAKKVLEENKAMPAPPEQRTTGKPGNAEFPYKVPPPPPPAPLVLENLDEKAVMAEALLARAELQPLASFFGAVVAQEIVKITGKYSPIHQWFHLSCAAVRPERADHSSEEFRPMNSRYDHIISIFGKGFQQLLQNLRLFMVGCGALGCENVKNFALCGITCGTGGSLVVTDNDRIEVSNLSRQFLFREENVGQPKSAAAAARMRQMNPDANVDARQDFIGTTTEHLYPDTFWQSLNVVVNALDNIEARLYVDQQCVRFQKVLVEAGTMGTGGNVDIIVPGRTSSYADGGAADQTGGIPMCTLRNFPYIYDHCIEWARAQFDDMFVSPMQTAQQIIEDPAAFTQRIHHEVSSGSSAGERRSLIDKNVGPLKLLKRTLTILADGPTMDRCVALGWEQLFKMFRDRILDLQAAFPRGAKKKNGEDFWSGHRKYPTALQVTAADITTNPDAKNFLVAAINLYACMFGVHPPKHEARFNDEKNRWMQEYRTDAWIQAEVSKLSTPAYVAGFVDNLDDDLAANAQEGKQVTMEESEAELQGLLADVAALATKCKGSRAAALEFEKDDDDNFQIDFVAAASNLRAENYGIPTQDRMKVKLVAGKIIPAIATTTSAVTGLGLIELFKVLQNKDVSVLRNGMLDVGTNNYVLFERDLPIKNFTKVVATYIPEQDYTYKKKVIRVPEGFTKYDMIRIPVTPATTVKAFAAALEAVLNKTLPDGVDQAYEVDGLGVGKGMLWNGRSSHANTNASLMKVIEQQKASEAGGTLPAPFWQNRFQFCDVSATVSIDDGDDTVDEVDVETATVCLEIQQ
As to the kind of experiment: Leishmania donovani Ubiquitin Activating Enzyme (LdE1). The following applies: 30 µM. It counts as functional.

Experiment [3] has as its target AMP-activated protein kinase, AMPK (Homo sapiens) (UniProt P54646+O43741+P54619+Q9UGJ0+Q9Y478+Q13131+Q9UGI9). In words: AMP-dependent Kinase enzyme assay. An in vitro enzyme assay that detects ADP turnover that is directly proportional to AMPK activity. This uses naive AMPK that is activated during the assay with MK-8722. The format is functional. The following applies: 30 µM.

In experiment [4] the target is Sialic acid-binding Ig-like lectin 9 (Homo sapiens) (UniProt Q9Y336). As to the kind of experiment: Hs-Siglec9 ALPHAscreen SOP 20170721. The following applies: 10 µM. (Bead proximity is the source of the signal in Alpha formats.)
Sialic acid-binding Ig-like lectin 9 (Homo sapiens), sequence (Q9Y336 whole entry): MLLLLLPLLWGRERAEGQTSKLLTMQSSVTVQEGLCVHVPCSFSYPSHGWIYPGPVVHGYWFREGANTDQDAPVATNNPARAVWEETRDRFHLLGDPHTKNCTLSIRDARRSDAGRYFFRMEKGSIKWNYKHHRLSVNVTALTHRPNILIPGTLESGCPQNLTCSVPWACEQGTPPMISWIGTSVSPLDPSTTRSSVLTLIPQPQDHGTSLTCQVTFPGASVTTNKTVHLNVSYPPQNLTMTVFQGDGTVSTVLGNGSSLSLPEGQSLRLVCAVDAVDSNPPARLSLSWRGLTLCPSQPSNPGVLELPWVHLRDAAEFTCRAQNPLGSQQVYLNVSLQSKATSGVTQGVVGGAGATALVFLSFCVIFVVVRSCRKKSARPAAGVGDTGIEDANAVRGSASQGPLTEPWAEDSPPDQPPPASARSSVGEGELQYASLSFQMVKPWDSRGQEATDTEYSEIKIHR
A further experiment relates to Trypanosoma cruzi. As to the kind of experiment: Trypanosoma cruzi phosphomannomutase and mannose-1-phosphate guanylyltransferase assay. It counts as functional. The following applies: 10 µM.
In experiment [5] the target is T2, Arginase-2, mitochondrial (Homo sapiens) (UniProt P78540).
T2 sequence (whole entry): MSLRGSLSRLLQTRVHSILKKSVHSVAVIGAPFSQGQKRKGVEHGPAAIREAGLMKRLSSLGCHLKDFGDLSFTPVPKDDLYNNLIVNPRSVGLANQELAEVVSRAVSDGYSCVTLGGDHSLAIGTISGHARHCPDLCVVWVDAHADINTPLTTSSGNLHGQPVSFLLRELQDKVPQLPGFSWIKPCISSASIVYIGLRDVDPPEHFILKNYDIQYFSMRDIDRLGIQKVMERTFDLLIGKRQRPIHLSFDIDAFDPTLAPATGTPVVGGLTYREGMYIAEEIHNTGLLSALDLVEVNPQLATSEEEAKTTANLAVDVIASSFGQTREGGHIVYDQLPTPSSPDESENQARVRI
As to the kind of experiment: in vitro enzyme assay to detect the production of urea directly proportional to the activity of Arginase II. Note: in the data most compounds retested in dose-response had high values. The format is functional. The settings on record: 33.3 µM.

Experiment [6] has as its target T3, Proteasome subunit beta (Trypanosoma cruzi) (UniProt O96673).
T3 sequence (whole entry): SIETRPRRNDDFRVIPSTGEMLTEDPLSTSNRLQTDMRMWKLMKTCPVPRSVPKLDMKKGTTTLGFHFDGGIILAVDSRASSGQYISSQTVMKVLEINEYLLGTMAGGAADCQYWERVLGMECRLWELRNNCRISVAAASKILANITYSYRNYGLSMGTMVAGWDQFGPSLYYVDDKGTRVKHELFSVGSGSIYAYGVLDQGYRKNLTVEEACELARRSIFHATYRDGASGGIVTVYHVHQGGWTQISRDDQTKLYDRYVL
In words: Trypanosoma cruzi proteasome chymotrypsin-like activity (TcProtChymo) assay. Note: in the data most compounds retested in dose-response had high values. The format is functional. The following applies: 9.37 µM.

For a further experiment, the species on record is Homo sapiens. As to the kind of experiment: To identify inhibition of the IFN signalling (Jak-Stat) pathway via expression of an eGFP reporter gene under the control of an IFN-stimulated response element (ISRE) containing MxA promoter. The format is functional. The following applies: 30 µM. For orientation: A reporter such as luciferase makes a cellular process visible.

Experiment [7] concerns the target T4, Tyrosyl-tRNA synthetase, putative (Trypanosoma cruzi (strain CL Brener)) (UniProt Q4DSP6).
T4 sequence (whole entry): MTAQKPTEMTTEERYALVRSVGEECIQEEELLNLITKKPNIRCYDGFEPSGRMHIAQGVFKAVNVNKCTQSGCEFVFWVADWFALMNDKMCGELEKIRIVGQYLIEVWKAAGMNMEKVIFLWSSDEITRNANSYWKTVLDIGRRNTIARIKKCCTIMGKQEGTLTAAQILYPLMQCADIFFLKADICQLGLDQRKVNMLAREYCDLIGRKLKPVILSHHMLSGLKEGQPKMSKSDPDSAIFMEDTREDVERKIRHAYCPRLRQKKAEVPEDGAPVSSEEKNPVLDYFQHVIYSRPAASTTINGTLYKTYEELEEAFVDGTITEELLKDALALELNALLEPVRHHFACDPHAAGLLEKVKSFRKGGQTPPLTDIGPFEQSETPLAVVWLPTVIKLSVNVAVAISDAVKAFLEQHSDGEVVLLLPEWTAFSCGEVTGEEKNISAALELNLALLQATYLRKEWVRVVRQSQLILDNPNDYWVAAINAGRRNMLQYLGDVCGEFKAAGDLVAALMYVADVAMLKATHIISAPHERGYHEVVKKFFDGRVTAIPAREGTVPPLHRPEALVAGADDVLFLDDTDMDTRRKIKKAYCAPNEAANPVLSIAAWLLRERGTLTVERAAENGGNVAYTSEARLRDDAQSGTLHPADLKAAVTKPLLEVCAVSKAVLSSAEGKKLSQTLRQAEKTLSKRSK
In words: Trypanosoma cruzi tyrosyl tRNA synthetase (TcYRS) _High Tyrosine SOP. Note: in the data most compounds retested in dose-response had high values. The format is functional. The settings on record: 30 µM.

Experiment [8] addresses T4, Tyrosyl-tRNA synthetase, putative (Trypanosoma cruzi (strain CL Brener)). As to the kind of experiment: Trypanosoma cruzi tyrosyl tRNA synthetase (TcYRS) SOP. The format is functional. The following applies: 30 µM.
Experiment [9] addresses Chromo domain-containing protein 1 (Saccharomyces cerevisiae (strain ATCC 204508 / S288c) (Baker's yeast)) (UniProt P32657). As to the kind of experiment: ScCHD-1 Enzyme Inhibition Assay. Note: in the data most compounds retested in dose-response had high values. It counts as functional. The following applies: 30 µM.

Chromo domain-containing protein 1 (Saccharomyces cerevisiae (strain ATCC 204508 / S288c) (Baker's yeast)), sequence (P32657 whole entry, the tested form may be a part): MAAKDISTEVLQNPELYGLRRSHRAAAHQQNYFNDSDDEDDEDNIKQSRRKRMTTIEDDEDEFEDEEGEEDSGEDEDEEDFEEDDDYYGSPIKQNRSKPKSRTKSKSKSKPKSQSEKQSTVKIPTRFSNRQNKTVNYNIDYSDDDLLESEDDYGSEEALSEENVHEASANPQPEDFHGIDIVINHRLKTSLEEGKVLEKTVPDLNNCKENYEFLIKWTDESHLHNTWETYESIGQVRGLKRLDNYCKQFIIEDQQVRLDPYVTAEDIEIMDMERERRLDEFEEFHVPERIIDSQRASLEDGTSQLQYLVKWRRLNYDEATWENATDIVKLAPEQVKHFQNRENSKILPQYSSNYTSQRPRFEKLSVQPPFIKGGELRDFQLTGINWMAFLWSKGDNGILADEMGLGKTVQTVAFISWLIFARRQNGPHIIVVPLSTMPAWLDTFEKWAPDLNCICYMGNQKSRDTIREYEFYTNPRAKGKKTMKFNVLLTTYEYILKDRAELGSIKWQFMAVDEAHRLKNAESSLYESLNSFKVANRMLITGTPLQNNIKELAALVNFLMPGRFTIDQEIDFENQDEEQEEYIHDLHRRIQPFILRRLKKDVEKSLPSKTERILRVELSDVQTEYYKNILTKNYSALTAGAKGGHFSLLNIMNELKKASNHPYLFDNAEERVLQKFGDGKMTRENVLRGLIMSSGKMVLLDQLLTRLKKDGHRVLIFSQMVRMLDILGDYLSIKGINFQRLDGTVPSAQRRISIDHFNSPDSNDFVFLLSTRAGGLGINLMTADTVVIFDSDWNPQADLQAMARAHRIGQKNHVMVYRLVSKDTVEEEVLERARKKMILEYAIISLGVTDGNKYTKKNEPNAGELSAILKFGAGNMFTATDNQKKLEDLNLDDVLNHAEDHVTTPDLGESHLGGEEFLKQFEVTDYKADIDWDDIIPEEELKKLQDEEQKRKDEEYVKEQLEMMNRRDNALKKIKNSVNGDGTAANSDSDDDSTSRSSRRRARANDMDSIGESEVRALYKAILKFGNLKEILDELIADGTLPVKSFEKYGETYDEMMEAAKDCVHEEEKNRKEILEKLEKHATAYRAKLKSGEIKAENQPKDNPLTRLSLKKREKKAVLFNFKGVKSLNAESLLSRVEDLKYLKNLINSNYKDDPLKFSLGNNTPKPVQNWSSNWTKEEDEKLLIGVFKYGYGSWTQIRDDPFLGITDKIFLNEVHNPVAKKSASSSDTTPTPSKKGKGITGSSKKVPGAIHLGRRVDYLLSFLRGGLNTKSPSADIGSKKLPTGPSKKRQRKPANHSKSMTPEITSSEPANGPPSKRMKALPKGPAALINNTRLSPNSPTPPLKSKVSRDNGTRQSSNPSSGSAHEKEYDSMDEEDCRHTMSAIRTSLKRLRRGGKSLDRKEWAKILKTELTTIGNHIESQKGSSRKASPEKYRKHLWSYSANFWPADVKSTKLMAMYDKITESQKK

On to `Cc1cc(C)n(CC(=O)N(C)Cc2csc(-c3cccs3)n2)c(=O)n1`, for which the Percent Effect in experiment [1] was 0.251%; in experiment [2], 0%; in experiment [3], -4.15%; in experiment [4], 2.64%; with Trypanosoma cruzi, 1.66%; in [5], 7.29%. For the same compound, the Percent Effect is 19.5% in experiment [6]; 17.8% in the experiment filed under Homo sapiens; 6.01% in experiment [7]; 18.5% in experiment [8]; -6.32% in [9].
With `CN(C)C(=O)c1nc2c(s1)CCN(C(=O)c1ccc(Cl)cc1)CC2`, the Percent Effect in [1] is -2.69%; in [2], 18.7%; in experiment [3], -9.31%; in experiment [4] it was -1.54%; in the experiment with Trypanosoma cruzi it was 2.7%; in experiment [5] it was -29.6%. Besides, the Percent Effect is 10.4% in experiment [6]; -8.27% in the experiment filed under Homo sapiens; 9.38% in experiment [7]; 30% in experiment [8]; -12.2% in experiment [9].
Consider `CCc1nc(CN(CC(N)=O)C(C)C)cs1`, for which the Percent Effect was -2.67% in [1]; 17.7% in experiment [2]; 0.603% in experiment [3]; 3.91% in experiment [4]; 1.23% in the experiment with Trypanosoma cruzi; -1.14% in experiment [5]. Also, the Percent Effect is 7.78% in experiment [6]; 7.33% in the experiment listed under Homo sapiens; 10.3% in [7]; 21.5% in experiment [8]; -2.93% in experiment [9].
Take `COc1cc(CNCc2ccnc(N3CCOCC3)c2)cc(Cl)c1OC`: the Percent Effect in [1] is -5.46%; in experiment [2], 16.2%; in experiment [3], -4.43%; in experiment [4], 13.4%; with Trypanosoma cruzi, 0.0943%; in experiment [5] it was -5.21%. For the same compound, the Percent Effect is 3.78% in experiment [6]; 27.8% in the experiment filed under Homo sapiens; 5.42% in experiment [7]; 18.5% in experiment [8]; -8.15% in experiment [9].
For the compound `Cc1cccn2c(=O)cc(OC(=O)c3ccccc3)nc12`, the Percent Effect in [1] was 1.09%; in [2] it was 0%; in experiment [3], 45.4%; in experiment [4], -1.9%; in the experiment on Trypanosoma cruzi it was -4.97%; in experiment [5] it was -14.2%. The Percent Effect in experiment [6] was 5.27%; in the experiment listed under Homo sapiens it was -1.07%; in experiment [7], 0%; in experiment [8], 0%; in [9] it was -3.23%.
In the case of `CCc1nnc2n1CCN(C(=O)c1cc3ccc(F)cc3nc1C)C2`, the Percent Effect is -5.47% in experiment [1]; 15.6% in experiment [2]; 4.64% in experiment [3]; 3.18% in experiment [4]; 1.12% with Trypanosoma cruzi; -3.92% in [5]. In addition, the Percent Effect in experiment [6] is 6.59%; in the experiment filed under Homo sapiens, -1.03%; in experiment [7] it was 11.7%; in experiment [8], 21.9%; in experiment [9], -6.09%.
As to `Nc1nccc(NCc2cc3n(n2)CCCN(C(=O)C2CCC2)C3)n1`, the Percent Effect is -4.85% in experiment [1]; 8.22% in experiment [2]; 2.89% in experiment [3]; 2.05% in [4]; -0.794% in the experiment on Trypanosoma cruzi; -3.59% in [5]. The Percent Effect in experiment [6] was 14.5%; in the experiment listed under Homo sapiens it was 9.88%; in experiment [7], 4.17%; in experiment [8], 11.1%; in experiment [9], -0.468%.
Turning to `CN1CCC(NC(=O)NCCNc2ccccn2)CC1`, the Percent Effect is -2.67% in [1]; 16.2% in experiment [2]; -6.97% in experiment [3]; 16.2% in [4]; 4.92% in the experiment on Trypanosoma cruzi; 3.14% in [5]. Also, the Percent Effect was 16.5% in experiment [6]; 5.52% in the experiment listed under Homo sapiens; 3.96% in experiment [7]; 15.8% in [8]; -6.11% in experiment [9].
`CC(=O)N1CCO[C@@H]2CN(C(=O)c3cc(C)oc3C)CC[C@@H]2C1`: the Percent Effect is -6.41% in [1]; 10.8% in [2]; -31.2% in experiment [3]; -10.6% in [4]; -1.07% in the experiment with Trypanosoma cruzi; 0.319% in experiment [5]. Besides, the Percent Effect is 7.75% in [6]; 19.1% in the experiment listed under Homo sapiens; 0% in [7]; 0% in experiment [8]; -3.96% in experiment [9].
